Bioassay records as filed in PubChem BioAssay.
MCF10A rereplic = induces DNA re-replication in MCF 10a normal breast cells; Potency, µM (titrated, usually from 46.1 µM), most hits filed as activators; MCF 10A DNA re-replication, Hoechst nuclear intensity, 48 h; 350,000 tested, 2.9% active; note: nearly all actives have a fitted effect of over 50% in size
KB-V1 MDR tox = KB-V1 MDR subline cytotoxicity; AID 1347076; KB-V1 MDR cells viability, CellTiter-Glo, 72 h; 400,000 tested, 3.4% active; Potency, µM (series often up to 46.1 µM), most hits filed as cytotoxic; note: nearly all actives have a fitted effect of over 60% in size
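KB-V1 MDR subline cells in DMEM (phenol-red free, 10% FBS) exposed to compounds in qHTS concentration series for 72 h at 37 degrees C. Viability read by CellTiter-Glo luminescence; concentration-effect curves fitted after normalization and correction.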
KB-3-1 cytotox = kills parental KB-3-1 adenocarcinoma cells; KB-3-1 viability, CellTiter-Glo ATP luminescence, 72 h; Potency, µM (top dose mostly 46.1 µM), hits mostly cytotoxic; 400,000 tested, 1.4% active; note: nearly all actives have a fitted effect of over 60% in size
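Here the drug-naive KB-3-1 line serves as comparator for MDR sub-line selectivity; cells received compound titrations, 72 h at 37 °C, then CellTiter-Glo readout.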
HT1080NT lethal = kills 2HG-producing HT-1080-NT fibrosarcoma cells; HT-1080-NT fibrosarcoma viability, CellTiter-Glo ATP luminescence, 48 h; Potency, µM (top dose mostly 46.1 µM), most hits filed as cytotoxic; 360,000 tested, 1.6% active; AID 686970;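 note: NT is the 2HG producing partner of a matched IDH1 knockdown line; nearly all actives have a fitted effect of over 55% in size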
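A 48-hour cytotoxicity screen used HT-1080-NT cells plated 2 hours before compound delivery. ATP-based CellTiter-Glo luminescence measured viability, normalized to DMSO and no-cell controls.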
SW480 rerep = DNA re-replication induction in SW480 cells. Potency, µM (top dose mostly 46.1 µM), most hits filed as activators. SW480 DNA re-replication, Hoechst DNA content imaging, 48 h. 340,000 tested, 1.8% active; note: nearly all actives have a fitted effect of over 55% in size
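Image-based read-out: total Hoechst fluorescence of nuclei (405 nm excitation, 500-530 nm emission), with hits raising the fraction of high-intensity nuclei. SW480 colon cells incubated 48 hr with compounds at 37 C.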
HT1080 IDH1KD tx = toxicity to HT-1080 IDH1 knockdown cells (counter line); HT-1080 IDH1 knockdown viability, ATP luminescence, 48 h; Potency, µM (doses to about 46.1 µM), actives largely listed as cytotoxic; 360,000 tested, 2% active
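% activity derives from luminescence (CellTiter-Glo), normalised to DMSO and no-cell wells. HT-1080-IDH1KD cells, 750/well, had 48 h compound exposure at 37 °C.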
A number is an active result; n = inactive; u = inconclusive; x = no result given; ! = a repeat was not active. Hits are enriched below; roughly 7.9% of the tested compounds scored in any of these assays. Calls come from the whole dose curve; as a rule, active = well fitted curve in the direction sought with a large enough effect; inconclusive = small, poorly fitted or top-dose-only effect, or another doubt; inactive = no such curve, though single readings can be large; an effect the other way counts as inactive or inconclusive.

SMILES	MCF10A rereplic	KB-V1 MDR tox	KB-3-1 cytotox	HT1080NT lethal	SW480 rerep	HT1080 IDH1KD tx
COc1ccc(N2C(=O)CSC23C(=O)N(Cc2ccccc2F)c2ccccc23)cc1Cl (stereo unspecified)	x	18.4µM	u	x	x	x
O=c1[nH]c(C2CCN(S(=O)(=O)c3ccc4c(c3)OCCO4)CC2)nc2c1nnn2Cc1cccc(F)c1	n	n	n	n	u	n
COc1ccc(S(=O)(=O)Nc2cc(C)cc(C)n2)c2ccccc12	n	n	n	n	n	n
CCCCCc1ccc(S(=O)(=O)NCCc2ccncc2)cc1	n	3.26µM	u	n	n	u
Cc1cc(=O)c2c(o1)CC(C)(C)CC2=O	n	n	n	n	n	n
Cn1c(=O)cc2c3c(c(N4CCCCC4)ccc31)C(=O)c1ccccc1-2	n	n	n	n	u	n
Cc1c(N=C2C=CC(=O)c3ccccc32)c(=O)n(-c2ccccc2)n1C	u	n	n	20.6µM	u	18.4µM
NNC(=O)c1cc2cc(Oc3ccccc3)ccc2[nH]1	u	n	n	n	5.8µM	n
CC(C)CC(=O)Nc1ccc2nn(-c3ccccc3)nc2c1	n	16µM	n	n	n	n
CCOC(=O)c1cc(-c2ccccc2)sc1NC(=O)C(C)OC(=O)c1cccnc1OCC (stereo unspecified)	u	n	n	n	2.9µM	n
O=C(COC(=O)C1C2CC3OC(=O)C1C3C2)Nc1ccc(Br)cc1 (stereo unspecified)	n	n	n	n	n	n
O=C(N/N=C\c1ccccn1)c1ccccc1O	u	n	n	n	n	u
COc1ccc(Cn2c(SCC#N)nc3ccc(N4CCOCC4)cc3c2=O)cc1	21µM	n	n	n	n	n
COc1cccc(C2=CC(=O)C[C@H](c3ccc(Cl)cc3)C2)c1OC	23µM	n	n	n	n	n
COc1ccc2c(c1)C(CC(C)=O)N(c1ccc(-c3cccs3)cc1)C(c1ccsc1)=C2 (stereo unspecified)	x	n	10µM	n	x	n
CCN(CC)c1ccc(/C=N/NC(=O)c2ccco2)cc1	4.1µM	n	3.7µM	u	5.8µM	2.6µM
C=CC(=O)N=c1sc2ccccc2n1-c1ccccc1	u	7.3µM	15µM	13µM	3.3µM	10µM
COC(=O)c1c(NC(=O)Cn2cnc([N+](=O)[O-])n2)sc2c1CCC(C)C2 (stereo unspecified)	u	16.4µM	n	n	n	n
O=C(c1ccccc1)[C@@H]1[C@@H](C(=O)c2ccc(F)cc2)[C@@]2(C(=O)Nc3ccccc32)[C@H]2c3ccccc3C=CN12	n	u	u	n	n	n
COc1ccc(C(=O)O/N=C(\N)Cc2ccc([N+](=O)[O-])cc2)c(OC)c1	n	u	n	u	n	18µM
N#Cc1nc(-c2cccc3ccccc23)oc1N1CCCCC1	n	n	n	n	u	n
CCCCn1nnc(NC(=S)NC(=O)c2ccc(-c3cccc(Cl)c3Cl)o2)n1	n	15µM	u	n	n	n
CC1(C)Cc2c(cnn2-c2ccccc2)-c2c1c1ccccc1n2CC(O)CCl (stereo unspecified)	u	u	u	18.4µM	n	20.6µM
O=C(NCc1cccc(Cl)c1)C1CCC(=O)N(CC2CCCCC2)C1 (stereo unspecified)	u	x	x	n	n	n
CC(Oc1ccccc1Cl)C(=O)N1CCOCC1 (stereo unspecified)	n	n	n	n	n	u
SMILES	MCF10A rereplic	KB-V1 MDR tox	KB-3-1 cytotox	HT1080NT lethal	SW480 rerep	HT1080 IDH1KD tx
O=C(C[C@H]1C[C@H](C(=O)N2CCOCC2)[C@@]2(CCC3CCCC3)c3[nH]c4cc(-c5ccco5)ccc4c3CCN2C1=O)NCCC1=CCCCC1	n	n	n	n	n	n
N=c1ccn(Cc2cccc(F)c2)cc1	n	n	23.1µM	u	u	n
Oc1cc(NCc2cccnc2)ccc1-c1nc2ccccc2o1	21µM	u	u	n	u	u
Cc1nnc(N2CCOCC2)c2nn(-c3cccc(Cl)c3)c(C)c12	n	3.66µM	n	n	n	n
COc1ccccc1Nc1nnc(SCC(=O)N2CCCC2)s1	n	13µM	n	n	n	n
CC12CN3CCN(CC(C3)C1(O)CN1CCOCC1)C2 (stereo unspecified)	n	n	n	n	n	n
